Bioassay records (PubChem BioAssay)
Compounds with a hit are over-represented: about 19% of the library has one in this group of screens.
TDP1 cell CPT: DT40-hTDP1 cell growth loss with CPT; actives 12% (n = 420,000); chicken DT40 Tdp1-/-;hTDP1 cells + 20 nM CPT, ATP luminescence, 48 h; Potency, µM (doses to about 46.2 µM), actives largely listed as inhibitors; AID 686979; also: nearly all actives have a fitted effect of over 55% in size
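Chicken DT40 Tdp1-/- cells complemented with human TDP1, 400 cells/well, exposed to compounds plus 20 nM camptothecin for at least 48 h at 37 C; viability read as ATP content by CellTiter-Glo luminescence.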
TDP1 cell noCPT: qHTS for Inhibitors of human tyrosyl-DNA phosphodiesterase 1 (TDP1): qHTS in cells in absence of CPT. actives 15% (n = 420,000). DT40 Tdp1-/- hTDP1 cells, no CPT, ATP luminescence, 48 h. AID 686978, 2013. Potency, µM (series often up to 46.2 µM), most hits filed as inhibitors; also: nearly all actives have a fitted effect of over 55% in size
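Cells were dispensed at 400 per well, compounds added by pin tool, plates incubated ≥48 hr at 37 °C, then CellTiter-Glo added for 30 min at room temperature before luminescence reading. Line: DT40 Tdp1-/- complemented with hTDP1; camptothecin omitted.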
HT1080NT lethal: kills 2HG-producing HT-1080-NT fibrosarcoma cells; actives 1.6% (n = 360,000); Potency, µM (top dose mostly 46.1 µM), most hits filed as cytotoxic; AID 686970; HT-1080-NT fibrosarcoma viability, CellTiter-Glo ATP luminescence, 48 h;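 also: NT is the 2HG producing partner of a matched IDH1 knockdown line; nearly all actives have a fitted effect of over 55% in size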
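Fibrosarcoma NT cells, 750 per well in 5% FBS RPMI, were exposed to compound for 48 hours. Viability: CellTiter-Glo luminescence.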
IL1B secr inh: inflammasome signaling inhibition, IL-1 beta readout. THP-1 LPS/ATP IL-1B secretion, AlphaLISA, 16 h; stronger effect = lower value. activity change, % at 57.5 µM. actives 4.7% (n = 360,000); in the data active = activity change below about -50%; inconclusive = mostly about -30% to -49%
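THP-1 cells pretreated 1 hr with compounds (up to 57.5 uM final), then stimulated with LPS (250 ng/mL final) plus ATP (1.25 mM final); secreted IL-1B measured by AlphaLISA after 16 hr, decreased signal indicating inhibition.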
uPA generation: inhibitors of cell surface uPA generation. cell surface uPA generation assay, qHTS. Potency, µM (series often up to 38.3 µM), actives largely listed as inhibitors. actives 0.31% (n = 330,000). AID 540303; active = well fitted inhibition curve with a large enough effect; inconclusive = small, poorly fitted or top-dose-only effect; inactive = no such curve, though single readings can be large or run the other way; tested in mouse RAW 264.7 cells; also: nearly all actives have a fitted effect of over 55% in size
HT1080 IDH1KD tx: toxicity to HT-1080 IDH1 knockdown cells (counter line); HT-1080 IDH1 knockdown viability, ATP luminescence, 48 h; Potency, µM (top dose mostly 46.1 µM), usual class: cytotoxic; actives 2% (n = 360,000)
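Luminescent ATP read-out (CellTiter-Glo, 10 min at room temperature) after 48 h compound exposure at 37 °C gave viability of IDH1-knockdown HT-1080 cells. Activity was normalised to DMSO and cell-free wells, then fitted as concentration-response curves.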
Large screens that a line does not name were inactive. Unless noted, calls follow the shape of the dose curve; as a rule, active = well fitted curve in the direction sought with a large enough effect; inconclusive = small, poorly fitted or top-dose-only effect, or another doubt; inactive = no such curve, though single readings can be large; an effect the other way counts as inactive or inconclusive.

O=C(NCc1cccnc1)c1csc([C@@H]2O[C@H](CO)[C@H](O)[C@H](O)[C@H]2O)n1	none (no result: uPA generation)
CCCC(=O)NC(c1ccccc1)c1c(O)ccc2ccccc12 (stereo not drawn)	TDP1 cell CPT inconclusive, TDP1 cell noCPT 8.2µM
CC(C)NC(=O)NC(=O)CN1c2cccc3cccc(c23)S1(=O)=O	none
N#Cc1nc(Cc2cccc3ccccc23)oc1NCc1ccc(F)cc1	TDP1 cell CPT inconclusive, TDP1 cell noCPT 21µM, HT1080NT lethal inconclusive, HT1080 IDH1KD tx inconclusive
O=C(c1ccccc1)N1CCN(C(=O)c2ccccc2Br)CC1	IL1B secr inh inconclusive
CCOC(=O)c1c(NC(=O)/C=C/C(=O)O)sc(C)c1-c1ccc(Cl)cc1	TDP1 cell CPT inconclusive, TDP1 cell noCPT 13µM, HT1080NT lethal inconclusive, IL1B secr inh -71, uPA generation 8.9µM, HT1080 IDH1KD tx 23µM
CCCc1cc(=O)oc2c(CN3CCN(C)CC3)c(O)ccc12	none
CCOc1ccc(C(=O)N(CN2CCCC2=O)c2ccc(C)cc2)cc1	TDP1 cell CPT 8.2µM, TDP1 cell noCPT 23µM (no result: uPA generation)
COC(=O)C1=C(C)NC2=C(C(=O)CCC2)C1c1coc2ccccc2c1=O (stereo not drawn)	none
CCOC(=O)c1c(NC(=O)CSc2n[nH]c(N)n2)sc(CC)c1C	IL1B secr inh -92
CCCSC1=C(C#N)C(c2ccc(OC)cc2)C2=C(CC(C)(C)CC2=O)N1 (stereo not drawn)	TDP1 cell CPT 5.2µM, TDP1 cell noCPT 4.1µM, HT1080NT lethal inconclusive, HT1080 IDH1KD tx inconclusive
O=C1NC[C@@H](Cc2ccc(O)cc2)N(CCc2cccc3ccccc23)C1=O	none
COc1ccccc1/C=N/NC(=O)CNC(=O)c1ccc(S(=O)(=O)N2CCCC2)cc1	none
COc1cccc(-c2ccc(NC(=O)C3CCCN(Cc4ccc(CO)o4)C3)cc2)c1 (stereo not drawn)	TDP1 cell CPT 16µM, TDP1 cell noCPT 16µM
COc1cc(OC)nc(Oc2cc(C=O)ccc2OC)n1	none
COc1ccc(C(C(=O)NCc2ccccc2)N(C(=O)c2snc(C(N)=O)c2N)c2ccccc2OC)cc1 (stereo not drawn)	TDP1 cell CPT inconclusive, TDP1 cell noCPT inconclusive, IL1B secr inh -54.5
Cc1noc(C)c1C(=O)NCCc1c(C)[nH]c2ccccc12	none
Cc1ccc(S(=O)(=O)NNC(=O)c2cc(C)cs2)cc1	none
COc1ccccc1C(=O)Nc1ccc(Cc2ccncc2)cc1	TDP1 cell CPT inconclusive, TDP1 cell noCPT 21µM
COc1cc(SC)ccc1C(=O)Nc1ccc2c(c1)OCO2	IL1B secr inh -63.1, HT1080 IDH1KD tx inconclusive
COCc1cc(C)nc2c1C(=O)NC(c1ccc(F)cc1)N2Cc1ccccc1 (stereo not drawn)	none (no result: HT1080NT lethal, IL1B secr inh, uPA generation, HT1080 IDH1KD tx)
Cc1c(C=O)c2ccccn2c1C(=O)c1ccccc1	TDP1 cell noCPT inconclusive
Cc1cccc(N2CC(O)(c3cccs3)[N+]3=C2CCCC3)c1C (stereo not drawn)	TDP1 cell CPT inconclusive, TDP1 cell noCPT 21µM
O=C1CC(N2CCN(Cc3ccccc3)CC2)C(=O)N1c1ccccc1 (stereo not drawn)	none
COCCCNC(=O)c1cnn(-c2ccccc2Cl)c1C1CCN(C(=O)OC(C)(C)C)CC1	TDP1 cell CPT inconclusive (no result: HT1080NT lethal, IL1B secr inh, uPA generation, HT1080 IDH1KD tx)
COc1ccc(Nc2ncccc2C(=O)Nc2ccccc2)cc1	TDP1 cell CPT 23µM, TDP1 cell noCPT 29µM
COc1cccc(C(=O)OC(C)C(=O)NCC2CCCCC2)c1 (stereo not drawn)	none
CCOC(=O)N/N=C/c1ccc(OCCSc2ccc(Cl)cc2)c(OC)c1	TDP1 cell CPT 15µM, TDP1 cell noCPT 26µM
O=C(NCCc1ccccc1)C(=O)NCCC1CCCCN1S(=O)(=O)c1ccccc1 (stereo not drawn)	TDP1 cell CPT inconclusive, TDP1 cell noCPT inconclusive, IL1B secr inh inconclusive
Cc1ccc(N(C)C(=O)Cn2cc(S(=O)(=O)N3CCCC3)c(S(=O)(=O)N3CCCC3)c2)cc1	none (no result: HT1080NT lethal, IL1B secr inh, uPA generation, HT1080 IDH1KD tx)
CNC(=O)c1sccc1SCc1c(Cl)cccc1Cl	TDP1 cell CPT inconclusive, TDP1 cell noCPT inconclusive
Cc1oc2c(C)c3oc(=O)c(CCC(=O)NCCCN4CCCC4=O)c(C)c3cc2c1C	TDP1 cell noCPT inconclusive, IL1B secr inh inconclusive
Cc1cccc(C)c1NC(=O)CSc1nc(-c2ccco2)cc(C(F)(F)F)n1	TDP1 cell CPT inconclusive, TDP1 cell noCPT inconclusive
CCN(CC(=O)NCc1ccc(Cl)cc1)S(=O)(=O)c1ccc(F)cc1	TDP1 cell CPT inconclusive
CCOc1ccccc1C(C(=O)NC1CCCCC1)N(C(=O)c1csnn1)C1CC1 (stereo not drawn)	TDP1 cell noCPT inconclusive, IL1B secr inh inconclusive
COc1cc(-c2noc(-c3ccc(NCC4CCCO4)c([N+](=O)[O-])c3)n2)cc(OC)c1OC (stereo not drawn)	TDP1 cell CPT 7.31µM, TDP1 cell noCPT 3.66µM (no result: HT1080NT lethal, IL1B secr inh, uPA generation, HT1080 IDH1KD tx)
O=S(=O)(NCCc1csc2nc(-c3ccccc3)nn12)c1cccs1	TDP1 cell CPT inconclusive, TDP1 cell noCPT 16µM (no result: HT1080NT lethal, IL1B secr inh, uPA generation, HT1080 IDH1KD tx)
CC(C)c1cc2c(c(O)c1O)[C@@]13CCCC(C)(C)C1CC2OC3=O (stereo partly drawn)	TDP1 cell CPT 5.2µM, TDP1 cell noCPT 8.2µM, HT1080 IDH1KD tx inconclusive
O=C(NCCCc1nc2ccccc2n1Cc1ccccc1Cl)c1ccco1	TDP1 cell CPT 29µM, TDP1 cell noCPT 16µM (no result: HT1080NT lethal, IL1B secr inh, uPA generation, HT1080 IDH1KD tx)
Cc1ccc(S(=O)(=O)NC(=O)C2(C)CCN2C(=O)CC2CCCC2)cc1 (stereo not drawn)	none (no result: uPA generation)
CCN(CC)C(=O)C1=C(C)N(Cc2ccccc2)C(=O)C(CC(=O)NC2CCCCC2)C1 (stereo not drawn)	none (no result: uPA generation)
COc1cc(NC(=O)c2ccc(Br)o2)ccc1NC(=O)C(C)C	IL1B secr inh inconclusive
CCOc1ccc(S(=O)(=O)c2ccc(C)cc2)c2c1no[n+]2[O-]	TDP1 cell CPT 15µM, TDP1 cell noCPT 18µM (no result: uPA generation)
Cc1noc(C)c1COC(=O)c1ccccc1NC(=O)c1ccco1	TDP1 cell noCPT inconclusive, IL1B secr inh inconclusive
c1ccc(SCc2cn(C[C@H]3CC[C@@H]([C@@H]4CC[C@H](Cn5cc(CSc6ccccc6)nn5)O4)O3)nn2)cc1	TDP1 cell CPT inconclusive, TDP1 cell noCPT 16µM
Cc1cc(Br)cn2c(Cc3ccccc3)c(-c3ccc(F)cc3)nc12	TDP1 cell CPT inconclusive, TDP1 cell noCPT inconclusive (no result: uPA generation)
CSc1nnc(-c2sc3cc(Cl)ccc3c2Cl)n1C	TDP1 cell CPT inconclusive, TDP1 cell noCPT 26µM
COc1cc(C)c(CN2CCc3nnc(C(C)NC(=O)c4cc(F)ccc4F)n3CC2)cc1C (stereo not drawn)	none (no result: HT1080NT lethal, IL1B secr inh, uPA generation, HT1080 IDH1KD tx)
CCc1nc2ccc(C(=O)Nc3cc(-c4ccccc4)ccc3OC)cn2c1N(C)Cc1nccs1	TDP1 cell CPT 13µM, TDP1 cell noCPT 9.2µM, HT1080NT lethal inconclusive, IL1B secr inh -79.9, HT1080 IDH1KD tx 23.1µM (no result: uPA generation)
